Screening results: PubChem, National Center for Advancing Translational Sciences (NCATS)
NPR1 antag: Natriuretic polypeptide receptor (hNpr1) antagonism - Primary qHTS. Atrial natriuretic peptide receptor 1 (Homo sapiens), P16066. HEK293 hNpr1 GloSensor cGMP, ANP-stimulated luminescence. Potency, µM (top dose mostly 46.3 µM), without a hit: at the highest dose activity change, negative = inhibition, usual class: inhibitors. 76,000 compounds, 1.6% hits. AID 1347048, 2019; calls by dose curve; note: nearly all actives have a fitted effect of over 60% in size
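HEK293 cells stably expressing human Npr1 and cGMP GloSensor pGS-40F, loaded 2 h with 2% GloSensor reagent, given compound 30 min at room temperature. Luminescence read before and 20 min after 0.1 nM hNppA.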
GPT2 inh: Primary qHTS assay for inhibitors of Glutamate pyruvate transaminase 2 (GPT2). Recombinant GPT2, coupled pyruvate oxidase/HRP Amplex Red fluorescence. Potency, µM (series often up to 57.7 µM), without a hit: top-dose activity change, negative = inhibition, hits mostly inhibitors. 100,000 compounds, 0.25% hits. AID 1671188, 2021; note: nearly all actives have a fitted effect of over 60% in size
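Fluorescence of coupled pyruvate oxidase/HRP/Amplex Red system (50uM Amplex, 30 min, dark) reports pyruvate formed by GPT2. Enzyme reaction: 10ng/uL GPT2, 2mM L-alanine, 250uM a-KG, 30 min room temperature, pH 7.5; 50uM AOA control.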
3T3 cytotox: Cytotoxic Profiling in NIH 3T3 Cell Line of Diverse Libraries Using Quantitative High-Throughput Screening; 94,000 compounds, 4.3% hits; Potency, µM (top dose mostly 96.7 µM), without a hit: at the highest dose activity change, negative = cytotoxicity, hits mostly inhibitors; NIH 3T3 viability, CellTiter-Glo ATP luminescence, 48-72 h; note: nearly all actives have a fitted effect of over 55% in size
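Cytotoxicity is measured as loss of cellular ATP: NIH 3T3 cells (400/well) are exposed to compound for 48 or 72 hr at 37 °C, then CellTiter-Glo luminescence is imaged after 10 min at room temperature.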
HEK293 tox: Cytotoxic Profiling in HEK 293 Cell Line of Diverse Libraries Using Quantitative High-Throughput Screening; HEK 293 viability, ATP luminescence (CellTiter-Glo), 48-72 h; Potency, µM (highest dose often 115 µM), for the others: top-dose activity change, negative = cytotoxicity, usual class: inhibitors; 94,000 compounds, 6.6% hits; AID 1345083, 2018; note: nearly all actives have a fitted effect of over 60% in size
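CellTiter-Glo luminescence (cellular ATP) was read after 48 or 72 hr of compound exposure at 37 degree Celsius. Cells were HEK 293 plated at 250 cells/well.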
FLuc inh: Firefly luciferase inhibition profiling of diverse chemical library using quantitative high-throughput screening; Luciferin 4-monooxygenase (Photinus pyralis), P08659; 76,000 compounds, 2.5% hits; AID 1347043, 2019; purified P. pyralis luciferase, luminescence, biochemical; Potency, µM (top dose mostly 115 µM), hits mostly inhibitors; note: nearly all actives have a fitted effect of over 65% in size
Target sequence (P08659 whole entry, looked up): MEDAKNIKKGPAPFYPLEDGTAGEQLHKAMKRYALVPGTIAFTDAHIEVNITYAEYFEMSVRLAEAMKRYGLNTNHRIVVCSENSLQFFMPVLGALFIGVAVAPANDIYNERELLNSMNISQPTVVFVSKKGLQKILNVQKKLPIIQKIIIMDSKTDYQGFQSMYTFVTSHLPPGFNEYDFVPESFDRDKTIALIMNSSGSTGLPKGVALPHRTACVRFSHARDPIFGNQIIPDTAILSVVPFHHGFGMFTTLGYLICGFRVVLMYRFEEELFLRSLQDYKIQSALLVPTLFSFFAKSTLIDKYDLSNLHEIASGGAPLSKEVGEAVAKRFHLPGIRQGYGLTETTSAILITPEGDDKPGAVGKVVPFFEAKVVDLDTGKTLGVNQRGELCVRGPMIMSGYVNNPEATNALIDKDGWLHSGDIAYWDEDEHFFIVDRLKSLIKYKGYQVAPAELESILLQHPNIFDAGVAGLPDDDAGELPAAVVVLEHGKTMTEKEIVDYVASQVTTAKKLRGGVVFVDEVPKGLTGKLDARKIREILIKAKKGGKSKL
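Cell-free enzyme assay, 10nM P. pyralis luciferase, luciferin and ATP each at 10uM. Inhibition profiled over a 6-point titration, read as luminescence.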
Numbers without * were called inactive; i = inactive; ? = inconclusive; nt = no result given; ! = a repeat was not active; [ ] = another dose, or the depositor's remark. Hits are enriched below; roughly 10% of the tested compounds scored in any of these assays. Unless noted, calls come from the whole dose curve; as a rule, active = well fitted curve in the direction sought with a large enough effect; inconclusive = small, poorly fitted or top-dose-only effect, or another doubt; inactive = no such curve, though single readings can be large; an effect the other way counts as inactive or inconclusive. % is set by controls: 0 for no effect and ±100 for the full control effect; potency is the fitted concentration of half-maximal effect.

SMILES | NPR1 antag | GPT2 inh | 3T3 cytotox | HEK293 tox | FLuc inh
COCC1CN(C2CCC2)CC12CCN(C(=O)COc1cccc(C)c1)CC2 (centres undefined) | -26% | -6% | ? | ? | i
O=C(c1ccccc1)N1CC2(CCNC2)OCc2ccccc21 (centres undefined) | nt | -34% | -9% | -19% | nt
CCC(=O)N1CCc2c(C(=O)NCc3cc(C)ccc3C)cccc21 | 3% | -5% | -11% | -29% | i
COc1ccc(C(=O)NC2CCN(c3cc(-c4ccc(Cl)cc4)[nH]n3)C2)cc1OC (centres undefined) | -15% | -11% | ? | ? | i
CC1=C[C@@H](CC#N)[C@H](C(C)C)C[C@H]1CC(=O)NC1CCCCC1 | 1%[70.6 µM] | 3%[88.5 µM] | ? | 89µM* | i
Cc1ccc(CC(=O)N2CCC(Cc3nc(-c4ccccc4)no3)CC2)cc1 | ? | i | ? | ? | i
CC(=O)Nc1cccc(C(=O)NCCn2ccn3nc(-c4ccc(F)cc4)cc3c2=O)c1 | 0% | 0% | ? | 45µM* | 20µM*
O=[S+]([O-])(c1cccs1)N1CCN(Cc2ccccc2-c2cccnc2)CC1 | nt | -13% | ? | ? | nt
CC1=C[C@@H](CNC(=O)CN(C)C)[C@H](C(C)C)C[C@H]1Cc1nnc(-c2ccccc2F)o1 | -1%[70.6 µM] | -6%[88.5 µM] | 32µM* | ? | i
O=C1COc2ccc(OCc3cncs3)nc2CN1Cc1ccc(F)cc1 | -23%[70.6 µM] | ? | ? | 112µM* | i
COc1ccccc1NC(=O)C1c2ccccc2C(=O)N(Cc2ccccc2)C12CCCC2 (centres undefined) | -12% | -18% | ? | ? | i
COc1ccc(F)cc1S(=O)(=O)N1CCC(n2cnnc2C)CC1 | -3% | i | 5% | 2% | i
Cc1nnc2ccc(N3CCCN(C(=O)c4ccccc4Cl)CC3)nn12 | nt | nt | i | i | nt
O=C(Cc1n[nH]c(=O)c2ccccc12)NC1CCCc2c1[nH]c1c(Cl)cccc21 (centres undefined) | -27% | 2% | ? | -115% | i
CCOC(=O)CN1Cc2ccccc2N(CC(O)COc2ccc(OC)cc2)CCC1=O (centres undefined) | nt | nt | -28% | ? | nt
CC(C)C[C@@H]1N[C@H](C(=O)NCCN(C)C)Cc2cn(Cc3ccncc3)c3cccc1c23 | 1%[70.6 µM] | -10%[88.5 µM] | 28µM* | 40µM* | i
COc1ccc(Nc2ccnc(N3CCC(NC(=O)c4ccccc4C)CC3)n2)cc1 | nt | i | 40µM* | 40µM* | nt
CN1CCN(C(=O)c2cn3cc(-c4ccc(C(F)(F)F)cc4)sc3n2)CC1 | nt | -6% | ? | 3% | nt
N#Cc1ccc(C(=O)NC2CCN(c3cc(-c4ccc(Cl)cc4)[nH]n3)C2)cc1 (centres undefined) | ? | ? | ? | 45µM* | i
COc1cc(OC)cc(C(=O)N2CCN(c3cc(-c4ccc(Cl)cc4)[nH]n3)CC2)c1 | ? | i | 35µM* | ? | i
CC(C)CCN1CCOc2cc(C(=O)Nc3nccs3)ccc2C1 | -18%[70.6 µM] | -8%[88.5 µM] | ? | 100µM* | ?
COCCN1Cc2nc(Nc3ccc(C(F)(F)F)cc3)ccc2OCC1=O | -23%[70.6 µM] | 4%[88.5 µM] | ? | ? | i
O=C(CN1C(=O)C(c2ccccc2)=NC12CCCC2)Nc1ccc(C(F)(F)F)cc1 | ? | i | ? | 45µM* | i
COc1cccc(CN2Cc3nc(-c4cnn(C)c4)ccc3OCC2=O)c1 | 1%[70.6 µM] | 2%[88.5 µM] | ? | -16%[172 µM] | i
CCc1nc2c(c(-c3ccc(OC)cc3)n1)CN(C(=O)c1ccc3c(c1)OCO3)CC2 | nt | i | 40µM* | -7% | nt
CC(C)NCC(O)c1ccc(O)c(O)c1 (centres undefined) | nt | 17µM*! | nt | nt | nt
Cc1cccc(-c2cccc(CN3CCCC(C(=O)N4CCOCC4)C3)c2)c1 (centres undefined) | nt | -34% | ? | ? | nt
NS(=O)(=O)c1ccc(CCNC(=O)c2cc(-c3ccc[nH]3)n[nH]2)cc1 | 4% | i | i | 0% | i
